The list is not random: actives were taken first. Their share in the collection is about 12%.
JMJD2A Tudor: JMJD2A Tudor domain (human) inhibition | AlphaScreen JMJD2A-Tudor / H3K4me3 peptide binding | O75164 | 4.4% of 390,000 active | Potency, µM (titrated, usually from 114 µM), hits mostly inhibitors; further: nearly all actives have a fitted effect of over 50% in size
HP1b chromo inh: inhibitors of HP1-beta chromodomain binding to methylated histone tails; AlphaScreen HP1-beta / biotin-H3K9me3 peptide binding; Potency, µM (top dose mostly 114 µM), hits mostly inhibitors; 0.56% of 390,000 active; AID 540317; further: nearly all actives have a fitted effect of over 70% in size
Target sequence (P83916 whole entry, looked up): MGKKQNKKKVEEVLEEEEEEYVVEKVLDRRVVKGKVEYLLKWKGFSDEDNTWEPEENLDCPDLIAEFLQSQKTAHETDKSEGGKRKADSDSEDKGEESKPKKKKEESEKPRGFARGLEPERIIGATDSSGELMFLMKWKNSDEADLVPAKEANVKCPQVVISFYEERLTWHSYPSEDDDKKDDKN
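AlphaScreen: HP1-beta (50 nM) preformed 30 min with biotin-H3(1-18)K9me3 peptide (50 nM) in PBS pH 7.4, 0.01% Tween-20. Compound added for 30 min at RT, then streptavidin donor/nickel chelate acceptor beads (10 ug/mL) for 30 min.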
G9a block: G9a (human) methyltransferase inhibition; 8.8% of 350,000 active; AID 504332; G9a H3K9 monomethylation, AlphaScreen, 2 h; Q96KQ7; Potency, µM (top dose mostly 102 µM), most hits filed as inhibitors; further: nearly all actives have a fitted effect of over 75% in size
Target sequence (Q96KQ7 913-1193 limits assumed): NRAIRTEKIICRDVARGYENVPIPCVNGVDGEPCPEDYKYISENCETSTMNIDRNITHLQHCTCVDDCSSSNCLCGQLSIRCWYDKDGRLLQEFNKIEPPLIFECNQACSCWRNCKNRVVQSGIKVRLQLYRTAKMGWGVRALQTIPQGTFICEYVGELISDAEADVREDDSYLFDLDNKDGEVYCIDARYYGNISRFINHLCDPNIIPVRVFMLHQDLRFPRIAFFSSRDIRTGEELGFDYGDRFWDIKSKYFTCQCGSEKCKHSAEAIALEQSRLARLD
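Step 1: enzyme (final 20 nM) with compound, 15 min RT. Step 2: substrate peptide 500 nM and SAM 20 uM, 2 h RT. Step 3: anti-H3K9me1 antibody and AlphaScreen beads, 10 min, then plate read.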
BAZ2B block: BAZ2B (human) inhibition; AlphaScreen BAZ2B-H3K14Ac peptide displacement; 4.4% of 360,000 active; Potency, µM (doses to about 114 µM), hits mostly inhibitors; further: nearly all actives have a fitted effect of over 60% in size
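Inhibition is scored as reduced AlphaScreen emission. The BAZ2B/b-H3(5-23)K14Ac complex (50 nM each) in PBS pH 7.4, 0.01% Tween-20 meets compound (up to 110 uM) for 30 min at RT before bead addition.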
Sfp PPTase inh: Sfp phosphopantetheinyl transferase inhibition. Q9F4F7. Biochemical Sfp PPTase activity, qHTS. Potency, µM, most hits filed as inhibitors. 3.5% of 310,000 active;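 further: the enzyme is Sfp with the accession as filed and its product quenches rhodamine fluorescence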
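Reaction rates are the 30-min fluorescence difference (ex 525, em 598 nm) in wells containing 15 nM Sfp, 5 uM rhodamine-CoA and 12.5 uM BHQ-2-YbbR at pH 7.6 with 10 mM MgCl2.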
A number is an active result; 0 = inactive; ? = inconclusive; - = no result shown; ! = not confirmed by another sample; [ ] = remark or other dose. The call rests on the fitted dose curve; in most records, active means well fitted curve in the direction sought with a large enough effect; inconclusive means small, poorly fitted or top-dose-only effect, or another doubt; inactive means no such curve, though single readings can be large; an effect the other way counts as inactive or inconclusive.

SMILES	JMJD2A Tudor	HP1b chromo inh	G9a block	BAZ2B block	Sfp PPTase inh
C=CCn1c(SCc2nc3scc(-c4ccccc4)c3c(=O)[nH]2)nnc1-c1ccccc1F	0	0	0	0	0
CSc1nc(-c2ccco2)nn1C(=O)c1ccc(C)cc1	0	0	44.7µM	0	?
CCCN1CCN(CCCNC(=O)c2ccc3c(c2)sc2nc(-c4ccc(C)cc4)cn23)CC1	0	0	0	0	-
O=S1(=O)N=C(N/N=C/c2ccccn2)c2ccccc21	79µM	0	0	35µM	0
CC(=O)Nc1ccc(NC(=O)CSc2nnc(N)n2-c2ccccc2)cc1	0	0	-	-	-
Cc1cccc(N=Nc2c(C)[nH]n(C(N)=S)c2=O)c1C	-	-	?	?	0
CCCc1sc(N)nc1-c1ccc(C)cc1	?	0	56.2µM	?	0
COc1ccc(C(=O)OCC(=O)Nc2ncc([N+](=O)[O-])s2)cc1OC	39.8µM	?	0[12.7 µM]	50.1µM	-
COc1ccc2c(c1)CC/C(=C\c1ccc(OC)c(Cn3cccn3)c1)C2=O	0	0	?	0	45µM
CCC(=O)c1c[nH]c(C(=O)NCc2ccccc2OC)c1	0	0	0	79µM	0
COCCCN1C(=O)C(=O)/C(=C(/O)c2ccc(S(=O)(=O)N3CCCCC3)cc2)C1c1ccc(O)c(OC)c1 (configuration not stated)	0	0	?	?	0
COc1ccc(-n2nnc3c(SCC(=O)Nc4ccc5c(c4)OCCO5)ncnc32)cc1	-	-	0	0	13µM
CCCCC(=O)Nc1ncc(S(=O)(=O)c2ccc([N+](=O)[O-])cc2)s1	0	0	-	0	0
CC1=CC(C)(C)Nc2ccc(OC(=O)c3ccco3)cc21	?	0	?	50µM	0
COc1ccccc1-n1c(=O)c2c3c(sc2n(C)c1=O)CN(C(C)=O)CC3	0	0	0	0	-
CCOC(=O)c1c(NC(=O)c2cccs2)sc2c1CCN(C(=O)OCC)C2	0	0	0	0	?
CCN1C(=O)/C(=C\C=C\c2ccccc2[N+](=O)[O-])SC1=S	?	?	10µM	-	0
COc1ccc(NC(=O)c2nc(-c3ccc(C)cc3)n3c2CCCCC3)cc1	0	0	?	0	-
CC(=O)c1ccc(-c2ccc(/C=C(/Sc3n[nH]c(C)n3)C(=O)O)o2)cc1	?	0	?	?	10µM
CCN(CC(=O)NCc1ccc(F)cc1)C(=O)CN1CCN(c2ccc(OC)cc2)CC1	0.891µM	17.8µM	7.94µM	17.8µM	?
Cc1[nH]n(-c2ccccc2)c(=O)c1N=Nc1nccs1	?	0	14µM	32µM	0
CC1(C)OC(=O)C(=CNc2cccc(O)c2)C(=O)O1	0	0	0[12.7 µM]	0	0
COc1ccc(C2Nc3ccccc3C(=O)N2c2cccc3ccccc23)cc1COc1c(C)cccc1C (configuration not stated)	0	0	-	-	-
O=C(CCc1ccc(O)cc1)c1c(O)cc(O)cc1O	0	0	0	0	50µM!
CCc1ccc(C2c3c(-c4ccccc4O)n[nH]c3C(=O)N2Cc2cccnc2)cc1 (configuration not stated)	0	0	0	0	-
SMILES	JMJD2A Tudor	HP1b chromo inh	G9a block	BAZ2B block	Sfp PPTase inh
Cc1ccc(S(=O)(=O)N2CCN(C(=O)COC(=O)c3ccc(O)cc3)CC2)c(C)c1	89µM	0	0[0.501 µM]	0	-
CCS(=O)(=O)c1ncc(Cl)c(C(=O)Nc2ccc(S(=O)(=O)N3CCC(C)CC3)cc2)n1	0	0	44.7µM	0	0
Cc1cccc(N=Nc2c(O)[nH]c3ccc(Br)cc23)c1	0	0	45µM	0	0
O=C(NC1CCCCC1)NC1CC2CCC(C1)N2C(=S)NCc1ccco1 (configuration not stated)	0	0	0	0	45µM
NCCC(=O)N[C@H](Cc1cnc[nH]1)C(=O)O	-	-	-	-	0
Nc1nonc1C(=O)N/N=C/c1cc(Br)ccc1O	17.8µM	0	?	7.94µM	0
CC(C)c1ccccc1S(=O)(=O)c1cc(N)c2ncccc2c1[N+](=O)[O-]	-	-	-	-	0
CCN(CC)c1cccc(OC2=NS(=O)(=O)c3ccccc32)c1	63.1µM	0	15.8µM	56.2µM	0
COc1ccc(C(=O)/C=C/C(=O)N(CC(=O)NC2CCCCC2)Cc2ccc(F)cc2)c(O)c1	0	0	-	0	8.9µM
COc1ccc(-c2c(=O)n(OCc3ccccn3)c3ccccc3[n+]2[O-])cc1OC	0	0	?	0	0
c1ccc(CSc2nnc([C@@H]3CCCN3)o2)cc1	?	0	-	50µM	0
CCOc1cccc(C2C(C(=O)c3ccc(C)o3)=C(O)C(=O)N2c2nccs2)c1 (configuration not stated)	?	0	6.31µM	?	56.2µM
O=C(/C=C/c1ccco1)NCc1ccccn1	0	0	35µM	0	0
O=C1CCc2cc(S(=O)(=O)Nc3cc(F)cc(Cl)c3)c(F)cc2N1	0	-	-	-	-
O=C1CCC(=O)N1OCCOc1ccc(Cl)c2ccccc12	0	0	0	0	0
CCN(CC)c1ccc(NC(=O)c2cccc(F)c2)c(C)c1	?	0	28µM	0	0
CSCCC(NS(=O)(=O)c1ccc2c(c1)oc(=O)n2C)C(=O)NCCc1ccc(C)cc1 (configuration not stated)	0	0	0	0	-
COc1ccc(COC(=O)N/N=C2/C[C@@H](O)[C@@H](O)[C@@H]3[C@@H]4C(=O)N(c5cccc(Oc6ccccc6)c5)C(=O)[C@H]4CC[C@@H]23)cc1	-	-	-	-	0
Cc1ccc(CNC(=O)C2CCN(S(=O)(=O)c3cccs3)CC2)cc1	89.1µM	0	0	0	0
C/C(=N/Nc1ccc([N+](=O)[O-])cc1)c1ccc(C)cc1C	0	0	0	0	0
Cc1ccc(S(=O)(=O)NC(=O)c2ccc(Br)o2)cc1	0	0	35µM!	0	0
CCOCC(=O)Nc1cc(C(=O)Nc2ccc(F)cc2)ccc1Cl	-	-	-	0	0
CCOc1ccccc1NC(=O)C1CCCN(S(=O)(=O)c2cccs2)C1 (configuration not stated)	0	0	0	0	-
COc1ccc(-n2c(SCC(=O)N3CCN(c4ccccc4)CC3)nc3c(c2=O)SCC3)cc1	0	0	45µM	0	0
CCCCCCc1nc(C(N)=O)c2[nH]c(=O)n(-c3ccc(OCC)cc3)c2n1	0	0	0	0	0
O=c1c2c3c(sc2nc2n1CCCCC2)CCCCC3	-	-	0	0	0
CC1=C(C)CS(=O)N(S(=O)(=O)c2ccc(Cl)cc2)C1 (configuration not stated)	0	0	2.2µM	0	3.5µM
NC(=O)c1c(NC(=O)C2CC=CCC2C(=O)O)sc2c1CCCCC2 (configuration not stated)	56µM	?	8.9µM	?	35µM

Screening results as filed in PubChem.
